# NR1D1 modulator = Rev-erb alpha (human) modulation | P20393 | AID 1259318 | 370,000 compounds, 0.79% hits | Rev-erbα–FITC-DNA binding, fluorescence polarization, 90 min | activity, % at 10 µM;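 active = activity above about 14%, limit read from the data; passing the limit was not always enough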
# PG9 Ab binder = small molecules binding HIV-1 gp120 antibody PG9. AID 624416. TR-FRET gp120-PG9 antibody binding. 360,000 compounds, 0.43% hits. inhibition, % at 6.7 µM; in the data active = inhibition above about 8.5%
# KLK7 zymogen act = activators of human kallikrein-7 zymogen. P49862. purified proKLK7, EDANS-DABCYL substrate fluorescence; 100% is mature enzyme control, 0% vehicle. activation, % at 7 µM. 370,000 compounds, 0.9% hits. AID 652039;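 active = activation above the mean of all tested compounds plus 3 SD, computed per campaign excluding outliers beyond control limits, cut at about 13% in these data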
# PP5 primary = inhibitors of human protein phosphatase 5 (PP5). P53041. purified PP5c, OMFP substrate fluorescence. inhibition, % at 6.7 µM. 320,000 compounds, 0.18% hits. AID 1987;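 active = inhibition above the campaign's mean inhibition across all tested compounds plus 3 SD, cut at about 9.5% in these data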
# Target sequence (P53041 whole entry, looked up): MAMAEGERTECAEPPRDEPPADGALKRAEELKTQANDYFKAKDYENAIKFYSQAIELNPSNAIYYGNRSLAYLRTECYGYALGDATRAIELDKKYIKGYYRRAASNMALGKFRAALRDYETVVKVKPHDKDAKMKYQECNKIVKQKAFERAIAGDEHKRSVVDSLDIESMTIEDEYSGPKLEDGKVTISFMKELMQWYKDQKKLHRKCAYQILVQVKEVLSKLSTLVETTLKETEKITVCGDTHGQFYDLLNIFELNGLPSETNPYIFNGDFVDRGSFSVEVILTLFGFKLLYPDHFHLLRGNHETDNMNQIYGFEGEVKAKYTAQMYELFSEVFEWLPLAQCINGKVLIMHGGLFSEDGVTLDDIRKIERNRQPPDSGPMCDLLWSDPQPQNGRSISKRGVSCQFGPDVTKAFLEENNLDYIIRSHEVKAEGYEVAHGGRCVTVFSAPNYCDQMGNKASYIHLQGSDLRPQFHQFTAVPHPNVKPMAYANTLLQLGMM
# JMJD2C inh = human JMJD2C demethylase inhibition; Q9H3R0; GST-JMJD2C(1-420) H3K9me3 demethylation, DELFIA europium; inhibition, % at 2.35 µM; 330,000 compounds, 0.069% hits;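 active = more than half of a compound's replicate wells show inhibition beyond 50%, single wells judged on their own value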;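 also: signal counts dimethyl H3K9 product captured on neutravidin plate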
# PP1 counter = PP1-alpha (human) inhibition in PP5 counter-screen | purified PP1alpha, OMFP fluorescence | inhibition, % at 6.7 µM | 320,000 compounds, 0.9% hits | AID 2235;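 active = inhibition above the mean inhibition of all tested compounds plus 3 SD, computed separately for each screening campaign, cut at about 15% in these data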
# NR1D1 mod conf = Rev-erb alpha (human) modulation, hit confirmation. shares compounds with NR1D1 modulator. 3,000 compounds, 61% hits. AID 1259319. activation, % at 25 µM. Rev-erb alpha FITC-DNA binding, fluorescence polarization, 90 min;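 active = activation at or above a set limit, or at least 3 SD above the negative control mean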
# RORg counter = affects RORgamma DNA binding in a Rev-erb alpha counter-screen. shares compounds with NR1D1 modulator. purified RORgamma protein-FITC-DNA binding, fluorescence polarization. IC50, µM. 910 compounds, 8% hits. AID 1259320;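 active = Compounds whose fitted half-maximal concentration for disrupting protein-DNA binding is below 10 micromolar; the record names Rev-erb in its text, so the target is in doubt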
# Hits are given with their value; i = inactive; nt = no result given. A selection: hits, their analogues and other compounds. The true share with any hit is near 2.8%.
SMILES,NR1D1 modulator,PG9 Ab binder,KLK7 zymogen act,PP5 primary,JMJD2C inh,PP1 counter,NR1D1 mod conf,others
CSc1nsc2nc(=O)c(/C=C3\C(C)=Nc4ccc(C)cc43)c(N)n12,i,i,i,i,i,i,nt,
CN(C)c1ccc(C(=O)NC2CCCCN(Cc3cccc(Cl)c3)C2=O)cc1 (centres undefined),i,nt,i,nt,nt,nt,nt,
CCOC(=O)c1c(NC(=O)C2CCCO2)sc(C(=O)OC(C)(C)C)c1C (centres undefined),45.8,i,i,i,i,i,30.6,
O=S1(=O)c2ccc(N3CCCC3)cc2Oc2ccccc2CN1Cc1cn(Cc2ccc(F)cc2)nn1,i,nt,i,nt,nt,nt,nt,
Cc1ccc(Sc2cnc3ccccc3n2)cc1,40,i,i,i,i,i,33,RORg counter=i
CCCn1c(=S)[nH]c2cc(C(=O)N3CCc4ccccc4C3)ccc2c1=O,i,i,i,i,i,i,nt,
Cc1ccc(N=Nc2c(=O)[nH]n3c(C)cc(C)nc23)cc1,17,i,i,i,i,i,i,
CC1(Cc2ccccc2OC(F)(F)F)C(=O)Nc2ccc(OC(F)(F)F)cc21 (centres undefined),73.0,i,i,nt,nt,nt,93.8,RORg counter=i
O=C(O)c1cc(-c2ccc3c(c2)OCO3)nc2ccc(Cl)cc12,i,i,i,i,i,i,nt,
Cc1nc2c(ccc3nc(NC(=O)c4ccc5c(c4)OCCO5)sc32)s1,55.9,i,i,i,i,i,27.4,
Cc1cc2c(s1)c1cnn(Cc3ccccc3F)c(=O)c1n2C,32.7,i,i,i,i,i,18.4,
COc1ccc(CCn2cnn3c(=O)c4ccccc4nc3c2=O)cc1OC,i,i,i,nt,nt,nt,nt,
CC(=O)Oc1ccc2oc(/C=C/N(C)C)c([N+](=O)[O-])c2c1,25.1,i,i,i,i,i,43.2,RORg counter=i
COc1cccc(CNC(=O)C[C@H]2CC[C@H]3[C@@H](COc4ccc(NC(=O)c5cccs5)cc4C(=O)N3C)O2)c1,59.7,nt,i,nt,nt,nt,43.0,RORg counter=i
COC(=O)C1=C(C)N(Cc2cccc(C(F)(F)F)c2)C(=NCc2ccc(OC)cc2)NC1c1ccc(F)cc1 (centres undefined),i,i,i,nt,nt,nt,nt,
CN(C(=O)CCc1cn(C)c2ccccc12)c1ccc(Oc2cccnc2)cc1,i,i,i,nt,nt,nt,nt,
Cc1ccc(NC2=C/C(=N/S(=O)(=O)c3cccs3)c3ccccc3C2=O)cc1C,i,i,i,i,i,i,nt,
CC(C)CNC(=O)C1(C)CCCCCN1Cc1ccccc1-c1ccccc1 (centres undefined),20.4,i,i,nt,nt,nt,i,
CCNC(=O)Nc1ccc2c(c1)C(=O)N(C)[C@H]1CC[C@H](CC(=O)N[C@H](C)c3ccccc3)O[C@@H]1CO2,80.0,nt,i,nt,nt,nt,55.2,RORg counter=i
CC(COc1ccc(Cl)cc1)CN1CCC(C(O)(c2ccccc2)c2ccccc2)CC1 (centres undefined),i,nt,i,nt,nt,nt,nt,
O=C(CSc1nc2ccccc2nc1N1CCCCC1)N1CCN(S(=O)(=O)c2cc(Cl)ccc2Cl)CC1,28,nt,i,nt,nt,nt,30,RORg counter=i
Clc1ccc(-c2cn(-c3nc4ccccc4s3)nn2)cc1,19,i,i,nt,nt,nt,i,
Cc1nc(=S)c2ccccc2[nH]1,i,i,i,i,i,i,nt,
COc1ccc(C(C)=O)cc1CSc1nc2ccccc2c(=O)n1-c1ccccc1,36,i,i,i,nt,i,36,RORg counter=i
COc1ccc(-c2cc(C(=O)Nc3cc(C)on3)no2)cc1OC,36,i,i,i,i,i,29,
SMILES,NR1D1 modulator,PG9 Ab binder,KLK7 zymogen act,PP5 primary,JMJD2C inh,PP1 counter,NR1D1 mod conf,others
Nc1nc(-c2cccs2)c(-c2cccs2)s1,281.6,i,i,i,i,i,244.4,RORg counter=i
COC(=O)C1=C(C)N(Cc2ccccc2C(F)(F)F)C(=NCc2ccccc2C(F)(F)F)NC1c1ccc(Cl)cc1 (centres undefined),i,i,i,nt,nt,nt,nt,
COc1ccc(Cn2c(N)c(C#N)c3nc4ccccc4nc32)cc1,i,i,i,i,i,i,nt,
COc1ccc(-c2nn(C)c(=O)c3ccccc23)cc1NC(=O)COc1ccc(C)cc1,34,i,i,i,i,i,i,
C=CCN1C(=O)/C(=C\C=C2\N(C)c3ccccc3C2(C)C)SC1=S,25,i,i,i,i,i,39,RORg counter=i
O=C(O)c1ccc(N2C(=O)C3ON(c4ccccc4)C(c4ccccc4F)C3C2=O)cc1 (centres undefined),i,i,i,i,i,i,nt,

# High-throughput results deposited in PubChem BioAssay by several laboratories.
